Results taken from PubChem BioAssay (NCI).
This is part of a sample that, as a whole, favours compounds with a hit. Of some 79,000 tested, about 15% had one in any assay. Values without a mark were called inactive. Calls of active or inactive are those of the source. Rule as the data show it: active = growth inhibition above about 70%; inactive = the rest.

Columns and labels:
[1] = NCI Yeast Anticancer Drug Screen. Data for the rad50 strain (AID 155);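 also: 0% = growth of vehicle-only cultures of the same strain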; conditions: S. cerevisiae rad50 strain growth inhibition; at 50.0 µM; hits give high values
Method in brief: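 Inhibition values express reduced yeast growth in compound-treated cultures relative to vehicle-treated controls.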

[2] = NCI Yeast Anticancer Drug Screen. Data for the mec2-1 strain (AID 157); conditions: S. cerevisiae mec2-1 strain, at 50.0 µM, hits give high values
Method in brief: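 Strain: mec2-1 (DNA repair/cell cycle alteration). Compound exposure, then growth measured; inhibition expressed relative to vehicle.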

[3] = NCI Yeast Anticancer Drug Screen. Data for the sgs1 mgt1 strain (AID 161);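 also: 0% = growth of cultures given vehicle only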; conditions: S. cerevisiae sgs1 mgt1 strain, at 50.0 µM, hits give high values
Method in brief: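 Test agents were incubated with a DNA-repair-mutant yeast strain. Growth was then read and compared against vehicle-treated controls.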

[4] = NCI Yeast Anticancer Drug Screen. Data for the cln2 rad14 strain (AID 165);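 also: 0% = growth equal to vehicle treated cultures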; conditions: S. cerevisiae cln2 rad14 strain, at 50.0 µM, hits give high values
Method in brief: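 Compounds are applied to the cln2 rad14 yeast strain, and growth is then compared with that of vehicle-treated cultures to give inhibition.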

[5] = NCI Yeast Anticancer Drug Screen. Data for the bub3 strain (AID 167); conditions: S. cerevisiae bub3 mutant strain, at 50.0 µM, hits give high values
Method in brief: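 Steps: expose the mutant yeast strain to compound; grow alongside vehicle-treated cultures; measure growth; express inhibition against the vehicle cultures.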

[6] = NCI Yeast Anticancer Drug Screen. Data for the mlh1 rad18 strain (AID 175); conditions: S. cerevisiae mlh1 rad18 strain growth inhibition; at 50.0 µM; hits give high values
Method in brief: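 Read-out is yeast growth inhibition, calculated against vehicle-only controls. The compound was applied to a strain engineered with DNA damage repair alterations.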

SMILES	growth inhibition [1]	growth inhibition [2]	growth inhibition [3]	growth inhibition [4]	growth inhibition [5]	growth inhibition [6]
CCOC(=O)C(NC(=O)c1ccccc1)(Nc1ccc(S(=O)(=O)Nc2ncccn2)cc1)C(F)(F)F (configuration not stated)	1.1%	-17.4%	-16.8%	-4.55%	-12.7%	16.9%
CC(NC(=O)c1ccccc1)C1CCCCC1 (configuration not stated)	-5.2%	-1.85%	-1.4%	-49.8%	-12.7%	0.75%
Cc1cc(S(=O)(=O)Nc2nnc3c(Cl)cc(C(F)(F)F)cn23)c(S)cc1Cl	-30.2%	-35.2%	-33.4%	-14.3%	13.9%	-20%
O=P(O)(OCC(Br)CBr)OCC(Br)CBr (configuration not stated)	-12.4%	-7.05%	11.2%	-45%	1.75%	23.8%
O=C(CSc1nc(-c2ccccc2)c(-c2ccccc2)[nH]1)NNC(=S)Nc1ccccc1	6.45%	0.5%	-7.15%	-26.3%	54.5%	3%
O=C(NNC(=S)Nc1ccccc1)c1nsc2ccccc12	43.5%	12.2%	35%	29.4%	28%	23.4%
Cc1noc(N)c1Sc1ccc(Br)cc1	98.7% (active)	98.8% (active)	99% (active)	98.5% (active)	98.8% (active)	99.1% (active)
OC1(Cl)c2cccc3cccc(c23)C1(O)Cl (configuration not stated)	-0.8%	5.8%	2.6%	-9.45%	0.25%	-14.1%
CC(=O)N(C(=O)CC(=O)N/N=C\c1ccc(Br)c(N(CCC#N)CCC#N)c1)c1ccc(Cl)cc1	7.7%	0.6%	8.1%	-7.8%	6.2%	-3.35%
CCOc1ccccc1NC(=O)C1CCCCC1C(=O)O (configuration not stated)	14.2%	16.7%	14.6%	25.6%	12.7%	7.8%
COc1ccccc1C(=O)N/N=C/c1ccncc1	-2.85%	24.5%	5.7%	-5.7%	20.2%	9.8%
COc1ccc(CC2c3cc(OC)c(OC)cc3C=CN2C)cc1OC (configuration not stated)	20.8%	4.55%	24.1%	14.9%	35.6%	2.3%
C\C(=C/C(=N/N=C\c1ccccc1O)c1ccccc1)c1ccccc1	13.8%	10.9%	-4.45%	-3.5%	5.6%	5.15%
Cc1cccc2c(N=[N+]=[N-])cc(C(F)(F)F)nc12	5.35%	6.7%	-0.6%	-43%	12.7%	-1.4%
CN(C)S(=O)(=O)c1cccc2ccccc12	3.35%	7.85%	-7.35%	-6.9%	2.45%	-8.65%
CCO[C@H]1OC(=O)[C@@H]2C(c3ccc(F)cc3)=NO[C@H]12	-27.1%	-44.4%	0.35%	2.7%	8.95%	-9.3%
NCC(=O)c1c[nH]c(=O)[nH]c1=O	-8.85%	-5.05%	-12.2%	-42.5%	-10.3%	4.4%
C1=NCCN=Cc2ccccc2O/N=N/Oc2ccccc21	-14.9%	-1.95%	-0.85%	-44.4%	15.4%	-4.7%
CC1(O)/C=C\C=C(\CO)C2CC(C)(C)C2(O)CC1 (configuration not stated)	-29.9%	-40%	-43.1%	-4.5%	-46%	-29.8%
COc1ccc(/C=N/N=C/c2ccc(OC)cc2)cc1	22.3%	0.7%	-14.1%	-34.5%	-19.8%	17.8%
COC(=O)/C=C/CCOS(C)(=O)=O	9.6%	-35%	0.55%	-39%	-3.25%	16.5%

SMILES	growth inhibition [1]	growth inhibition [2]	growth inhibition [3]	growth inhibition [4]	growth inhibition [5]	growth inhibition [6]
Cc1cc(C)c(NC(=O)NC2CCCCC2)c(C)c1	4.7%	7.05%	23.6%	-3.55%	34%	31.1%
CCC(C)C(CC)C(=O)N(C)C(=O)N(C)C(C)=O (configuration not stated)	-19.2%	33.3%	4.5%	-33.5%	13.7%	12.5%
CC(O)(COS(=O)(=O)c1ccccc1)c1ccccc1 (configuration not stated)	-8.1%	0.7%	-8.7%	-14%	26.7%	-8.4%
Cc1cccc(N=C/C=C/c2ccccc2)c1C	0.85%	-6.4%	-20.7%	-50.6%	-4.7%	-5.85%
O=C1OC(=O)C2C1N=NC2(c1ccccc1)c1ccccc1 (configuration not stated)	47.3%	26%	22.1%	-19.3%	-1.15%	39.8%
Nc1nc(N)nc(-c2ccccc2NC(=O)c2ccccc2N)n1	2.15%	14.3%	-0.25%	8.5%	6.85%	18%
O=C1C(CCCS)C(c2ccccc2)=NN1c1ccccc1 (configuration not stated)	54.9%	3.9%	18.4%	-12.8%	0.45%	39%
COC(=O)n1c(=O)oc2ccc(Br)cc21	99% (active)	99.1% (active)	99.4% (active)	99.4% (active)	99.5% (active)	99.2% (active)
O=C(O)c1ccccc1SC(Sc1ccccc1C(=O)O)c1ccccc1	-11.8%	-10.7%	-2.35%	-7.85%	12.1%	10.6%
O=c1c2n[nH]nc2nc2n1CC(c1ccccc1)S2 (configuration not stated)	-73.7%	-77%	-15.6%	-3.2%	-16.2%	-20.9%
CCCCCCCCCCCCNC(C)C1=C(O)c2ccccc2C(=O)C1=O (configuration not stated)	52.6%	20.3%	50%	25.9%	15%	44.9%
O=C(Nc1cc(Cl)ccc1Cl)c1ccc(Cl)cc1	-1.3%	-14.5%	4.45%	-44%	-9.7%	-12.7%
Cc1cccc(CNc2ccc(S(=O)(=O)c3ccc(NCc4cccc(C)n4)cc3)cc2)n1	4.7%	4.35%	9.75%	-8.95%	-5.95%	15.4%
CCN1C(=O)C(N=[N+]=[N-])(c2ccccc2)C(=O)c2ccccc21 (configuration not stated)	10.5%	-8.5%	-16.7%	6.6%	2.45%	0.65%
c1ccc(-c2cc(CNc3nc4ccccc4s3)on2)cc1	19.9%	10.7%	9.1%	5.45%	-4.55%	9.75%
COCCCNC(=O)C1C(=O)C(=O)N(CCCOC)C1=O (configuration not stated)	-2.35%	-3.45%	-15.8%	13.2%	-5%	-10.6%
CC(C)(c1cn(Cc2ccccc2)c2ccccc12)c1cn(Cc2ccccc2)c2ccccc12	39%	4.2%	17.9%	21.1%	-4.05%	10.8%
COc1c(NC(=O)c2ccc(C(=O)Nc3cccc([N+](=O)[O-])c3OC)cc2)cccc1[N+](=O)[O-]	22.3%	-6.1%	-9%	-20.6%	-2.2%	-1.3%
CCOC(=O)NC(Nc1cc(Cl)ccc1OC)(C(F)(F)F)C(F)(F)F	2.5%	-10.5%	-26.1%	9.65%	6.85%	-5.2%
CCOc1ccc(N2C(=O)NC3(c4ccccc4)N(C)C(=O)N(C)C23c2ccccc2)cc1 (configuration not stated)	-2.7%	-7.95%	13.8%	1.3%	17.1%	-16.8%
CN(C)c1ccc2[nH]cc(C(=O)O)c(=O)c2c1	4.15%	6.6%	10.3%	-1.05%	28.8%	7.35%
